Hits are enriched below; roughly 1.7% of the tested compounds scored in any of these assays.
GLP-1R inv ag: inverse agonists of human GLP-1 receptor | P43220 | HEK293 GLP-1R CRE-luciferase, luminescence, 24 h; GLP-1R form is constitutively active | Potency, µM (series often up to 38.3 µM), for the others: at the top dose activity change, negative = inhibition, most hits filed as inhibitors | hit rate 1.6% among 410,000; note: % is set by controls: 0 for no effect and ±100 for the full control effect; nearly all actives have a fitted effect of over 55% in size
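Using stably transfected HEK293 (constitutively active GLP-1R, cAMP-luciferase reporter), compounds were incubated 24 hr and luciferase measured by luminescence.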
GLP1R ag: GLP-1 receptor (human) agonism | Potency, µM (doses to about 45.6 µM), for the others: at the top dose activation, actives largely listed as activators | AID 624172 | HEK293 GLP-1R CRE-luciferase, luminescence, 4-6 h; cells express a hypersensitive GLP-1R form | P43220 | hit rate 0.007% among 380,000; note: % of control where 0% means no effect
HEK293 tox: cytotoxicity counter-screen for GLP-1 receptor inverse agonists | HEK293 cAMP-luciferase reporter cells, luminescence, 24 h | Potency, µM (doses to about 38.3 µM), without a hit: at the highest dose activity change, negative = inhibition, usual class: inhibitors | hit rate 0.13% among 410,000;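 note: loss of luciferase light is scored as toxicity; % is set by controls: 0 for no effect and ±100 for the full control effect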
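A 23 nL compound transfer followed 12 hours of cell culture at 37 deg C; exposure then lasted 24 hr. Luciferase assay detection reagent was dispensed and plates read for luminescence after a 12 min room-temperature wait.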
PTHR1 agonist: agonists of human PTHR1 parathyroid hormone receptor. hit rate 0.075% among 410,000. Potency, µM (series often up to 115 µM), inactives show at the top dose activation, actives largely listed as activators. Q03431. AID 743266. HEK293 GP2 PTHR1 cells, GloSensor cAMP luminescence, 1 h; note: nearly all actives have a fitted effect of over 55% in size
Target sequence (Q03431 whole entry, looked up): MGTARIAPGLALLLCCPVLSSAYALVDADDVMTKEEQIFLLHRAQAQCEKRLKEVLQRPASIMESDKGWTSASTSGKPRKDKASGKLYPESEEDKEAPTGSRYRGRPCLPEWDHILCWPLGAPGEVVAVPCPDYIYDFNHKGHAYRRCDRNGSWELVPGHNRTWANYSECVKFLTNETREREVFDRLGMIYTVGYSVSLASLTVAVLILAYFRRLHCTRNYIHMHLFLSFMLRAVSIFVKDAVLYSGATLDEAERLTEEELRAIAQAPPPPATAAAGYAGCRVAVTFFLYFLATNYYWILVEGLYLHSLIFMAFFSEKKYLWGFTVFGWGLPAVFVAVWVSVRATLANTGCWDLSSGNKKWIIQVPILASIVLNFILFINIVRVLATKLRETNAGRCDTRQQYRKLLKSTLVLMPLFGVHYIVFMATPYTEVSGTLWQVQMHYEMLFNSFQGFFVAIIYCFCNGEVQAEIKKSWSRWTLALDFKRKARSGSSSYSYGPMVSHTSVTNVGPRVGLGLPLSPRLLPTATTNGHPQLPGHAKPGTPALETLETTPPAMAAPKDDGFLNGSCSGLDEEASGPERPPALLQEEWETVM
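HEK-293-derived GP2 cells expressing PTHR1 and a GloSensor cAMP reporter, 3,000/well, plated overnight, given luciferin plus IBMX (each 0.5 mM as added) for 1 h at 37 °C, then compound for 1 h at 37 °C. Luminescence was read after 15 min at room temperature.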
* hit, by the source's call; i = inactive; ? = inconclusive; · = no result shown; [ ] = remark or other dose. Calls come from the whole dose curve; as a rule, active = well fitted curve in the direction sought with a large enough effect; inconclusive = small, poorly fitted or top-dose-only effect, or another doubt; inactive = no such curve, though single readings can be large; an effect the other way counts as inactive or inconclusive. Potency is the fitted concentration of half-maximal effect.

SMILES	GLP-1R inv ag	GLP1R ag	HEK293 tox	PTHR1 agonist
Cc1cc(Nc2cccc(Cl)c2)nc2ccc(NC(=O)c3cccnc3)cc12	?	-6%	?	-20%
CCOc1cccc(C(=O)Nc2ccc3oc(Cc4ccc(Cl)cc4)nc3c2)c1	2.2µM*	-3%	-29%	-29%[57.5 µM]
COc1ccc(CN(C)C(=O)c2cc(-c3ccccc3)nc3ccc(C)cc23)c(OC)c1	5.6µM*	0%	?	-46%
N#CCC(=O)N/N=C/c1cn(Cc2ccc(Cl)c(Cl)c2)c2ccccc12	1.3µM*	6%	?	-2%
O=C(CP(=O)(c1ccccc1)c1ccccc1)Nc1nc2ccc(Cl)cc2s1	11µM*	0%	-1%	-41%
Cc1ccc(-n2cnc3scc(-c4cccs4)c3c2=O)cc1	10µM*	1%	-6%	i
O=C(c1ccc(-c2ccccc2Cl)s1)N1CCOCC1	9%	0%	-15%	-77%
Cc1ccc(S(=O)(=O)NC2CCCc3ccccc32)cc1C (configuration not stated)	5µM*	2%	-4%	-8%[57.5 µM]
CC(C)c1ccc(OCC(O)CN2CCN(c3ccccc3)CC2)cc1 (configuration not stated)	10µM*	8%	?	-9%
COC(=O)c1c(NC(=O)CN2CCN(c3ncccn3)CC2)sc(C(N)=O)c1C	-11%	1%	3%	?
O=C1CSC2(C(=O)N(Cc3ccccc3)c3ccccc32)N1c1ccc(Cl)cc1 (configuration not stated)	-2%	·	1%	-74%
CCN(CC)CCn1c(=N)n(CC(=O)c2ccc(Br)s2)c2ccccc21	2.8µM*	20%	?	i
CC(C)Cn1c(-c2ccc(Br)cc2)c[nH]c1=S	10µM*	15%	?	-25%
CC(C)OC(=O)C(C(=O)C(F)(F)F)c1cc(NS(=O)(=O)c2ccc3c4c(cccc24)C(=O)N3)ccc1O (configuration not stated)	5%	·	-7%	-22%
COc1ccc(NC(=O)C(C2CC2)n2c(=O)c(-c3cc4ccccc4[nH]3)nc3ccccc32)cc1 (configuration not stated)	?	·	i	-4%
O=C(CNc1cccc(S(=O)(=O)N2CCCCC2)c1)Nc1ccc(C(F)(F)F)cc1	?	12%	-3%	-33%
C/C(=N\NC(=S)NC(C)C)c1ccc2c(c1)OCCO2	10µM*	7%	4.5µM*	-91%
Fc1ccc(C(CCCn2nnc(-c3cccnc3)n2)c2ccc(F)cc2)cc1	10µM*	-2%	-9%	-42%
Cc1cccc(C(=O)N(CCc2ccccc2)Cc2ccccc2)c1[N+](=O)[O-]	3.2µM*	-4%	-19%	-32%
Cc1cc(N2CCCCC2)nc2ccc(NC(=O)c3cccc(Cl)c3)cc12	?	·	-29%	-48%
Cn1cc(CN2CCCCC2CO)c(-c2ccc(Oc3ccccc3)cc2)n1 (configuration not stated)	10µM*	19%	-9%	-53%
CC12C=CC(=O)C=C1CCC1C2C(O)CC2(C)C1CCC2(O)C(=O)COC(=O)CCC(=O)O (configuration not stated)	·	-2%	·	·
Cc1ccc(C(=O)N(CCN2CCCCC2)CC2CCCN(C3CCCC3)C2)s1 (configuration not stated)	8.9µM*	45%	?	-20%
CN(C(=O)CSc1nc2ccc(NC(=O)c3cccc(F)c3)cc2s1)c1ccccc1	5.6µM*	·	?	-36%
CCc1ccc(CNC(=O)c2ccc3nc(SCc4ccc(F)cc4)n(C)c3c2)cc1	?	·	0%	-65%
SMILES	GLP-1R inv ag	GLP1R ag	HEK293 tox	PTHR1 agonist
NC(N)=N/N=C(\N=Nc1ccccc1)c1ccc(Cl)cc1	10µM*	-5%	?	i
O=S(=O)(NC(=S)c1ccccc1)c1ccccc1	-9%	-2%	0%	-14%
CC(CN1CCOCC1)C(Cc1ccccc1)(Cc1ccccc1)C(=O)N1CCCC1 (configuration not stated)	·	-5%[110 µM]	·	·
COc1ccc(C2c3[nH]c4ccc(OC)cc4c3CCN2C(=O)Nc2ccccc2)cc1 (configuration not stated)	5.6µM*	·	-15%	-76%
Cc1ccc(Cl)cc1-n1ncc2c(N3CCC(C)CC3)ncnc21	?	·	2%	-94%
CCn1c(CNc2ccc(Cl)cc2)nnc1SCC(=O)NCc1ccccc1	?	3%	-20%	-1%
O=C(Oc1ccc(Cl)c2cccnc12)c1cccc([N+](=O)[O-])c1	5µM*	27%	?	i
O=C(NC(Cc1ccccc1)C(=O)O)c1ccccc1 (configuration not stated)	13%	-6%	0%	i
CCCn1c(=NC(=O)c2cc3ccccc3o2)c(C(=O)OCC)cc2c(=O)n3ccccc3nc21	-7%	·	6%	-5%
CCOC(=O)C1(C)C=C(Nc2ccc(C)cc2)C(=O)N1c1ccccc1 (configuration not stated)	0%	0%	1%	i
Cc1c(Cl)cccc1NC(=S)N(Cc1cccnc1)Cc1ccccc1Cl	11µM*	10%	-25%	i
CCOC(=O)C1=C(CNCCc2ccc(Cl)cc2)NC(=O)NC1c1ccc2c(c1)OCO2 (configuration not stated)	6.3µM*	4%	-22%	-18%
Cc1ccc(-c2csc(N3CCC[C@@H]3C(=O)NCCn3c(-c4ccncc4)nc4ccccc43)n2)cc1	13µM*	-4%	-54%	-18%
COc1ccc(N2CCN(C(=O)c3ccc(NC(=O)c4nsc5ccccc45)cc3)CC2)cc1	?	·	-12%	-3%
Cc1ccccc1C(=O)Nc1ccc(OCc2cc(=O)n3ccccc3n2)cc1	-12%	·	-1%	i
CC(C)[C@H](NC(=O)OC(C)(C)C)c1cc(C(=O)NCCc2c[nH]c3ccccc23)c(N)s1	-23%	·	-2%	-7%
O=C(Nc1ccc(Cl)c(Cl)c1)Nc1ccon1	7.9µM*	5%	?	i
COc1cccc(CNC(=O)CCCN2C(=O)CCn3nc(-c4cccn4C)cc32)c1	-1%	·	-8%	i
Cc1ccc(S(=O)(=O)Nc2ccccc2CNc2ncc(Br)cc2Br)cc1	10µM*	-2%	6%	-9%
Cc1ccc(S(=O)(=O)N2c3cc(C)ccc3OCC2C(C)(C)C)cc1 (configuration not stated)	5µM*	-11%	?	i
CC(C)(C)c1ccc(CN(Cc2ccccc2)C(c2ccccn2)c2nnnn2C(C)(C)C)cc1 (configuration not stated)	3.2µM*	-11%	15%	-15%
CN(C)S(=O)(=O)Oc1ccsc1C(=O)Nc1ccc(Cl)c(Cl)c1	10µM*	-1%	21%	-15%
O=C(CN1CCCC1)N1c2ccccc2Sc2ccccc21	-3%	-4%	-3%	i
COc1ccc(-c2cc(CNc3nc4cc(-c5ccccc5C)sc4c(=O)n3C)on2)cc1	30%	3%	2%	-20%
CC(=O)Nc1ccc(-c2csc(NC(=O)Cc3ccccc3F)n2)cc1	?	20%	-7%	-44%

Bioassay records (PubChem BioAssay)
